We go through 17 compounds from PubChem BioAssay AID720517 (National Center for Advancing Translational Sciences (NCATS), 2013).

Results filed as inconclusive are left out. Values without a mark were called inactive. Calls follow the shape of the dose curve; as a rule, active = well fitted activation curve with a large enough effect; inconclusive = small, poorly fitted or top-dose-only effect; inactive = flat fitted curve, though single readings scatter.

A short description of this assay: qHTS for Inhibitors of Cell Surface uPA Generation: FP59 Counterscreen for Cherry-picked Compounds. Also: 0% is about no effect. The following applies: FP59 anthrax toxin cytotoxicity counterscreen, cells; series mostly up to 115 µM; activity (protection from FP59): at the top concentration.
In the case of `O=C(Nc1ccc2c(c1)CCC2)Nc1ccc2c(c1)OCO2`, the “activity (protection from FP59)” value is 0.325%. On to `CCN1CCN(Cc2ccc(NC(=O)c3cc(NC(=O)c4cncc(-c5cccs5)c4)cc(OC)c3)cc2C(F)(F)F)CC1`, for which the “activity (protection from FP59)” value is 0.284%.

As for `O=C(CN1CCN(Cc2ccc(Cl)cc2)C1=O)NCc1cccs1`, the “activity (protection from FP59)” value was -1.43%. In the case of `N#CCC(=O)N/N=C/c1ccc(OCC(=O)Nc2ccc(F)cc2)cc1`, the “activity (protection from FP59)” value was 0.0987%. `Cc1cc(COc2ccccc2)oc1C(=O)O`: the “activity (protection from FP59)” value is -1.48%. For `O=C(NC[C@H]1CCCO1)c1cccc2c1C(=O)c1ccc(-c3ccc(F)cc3OCc3ccccc3)cc1S2(=O)=O`, the “activity (protection from FP59)” value was -1.32%. For the compound `Cc1ccc(-c2nc(CS(=O)(=O)CC(=O)NCc3cccc(F)c3)c(C)o2)cc1`, the “activity (protection from FP59)” value was -1.37%. `CC(C)CCN1C(=O)c2ccc(-c3nc4ccccc4c(=O)o3)cc2C1=O`: the “activity (protection from FP59)” value was -1.05%. On to `CNS(=O)(=O)c1cc(-c2nnc(Nc3ccc(CC(N)=O)cc3)c3ccccc23)ccc1C`, for which the “activity (protection from FP59)” value is -0.159%. Consider `Cc1cc(NC(=O)COc2cccc([N+](=O)[O-])c2)no1`, for which the “activity (protection from FP59)” value was -1.44%. Take `COc1cccc(C(=O)Cn2c(NCCCO)nc3ccccc32)c1`: the “activity (protection from FP59)” value is -1.55%. `CC(C)OC(=O)Nc1ccc(-c2ccc(NC(=O)OC(C)C)cc2Cl)c(Cl)c1`: the “activity (protection from FP59)” value is -1.28%. Take `CCn1nc(NS(=O)(=O)c2ccccc2)c2cc3cc(C)ccc3nc21`: the “activity (protection from FP59)” value is -1.52%.

Turning to `Cc1ccc(C(=O)NC(=S)Nc2ccc3[nH]c(=O)[nH]c3c2)c(C)c1`, the “activity (protection from FP59)” value was -1.44%.

As for `Cc1ccccc1S(=O)Cc1ccc(C(=O)N2CCN(C(=O)c3ccco3)CC2)o1` (configuration not stated), the “activity (protection from FP59)” value is -1.44%. For `CN(C)CCNC(=O)Nc1ccc([N+](=O)[O-])cc1`, the “activity (protection from FP59)” value was -1.32%. Consider `C/C=C(/C(=C/C)c1ccc(O)cc1)c1ccc(O)cc1`, for which the “activity (protection from FP59)” value was -1.04%.
